In the library only some 21% were active in any assay of this set; here they are far more common.
Pf growth 48h – inhibits P. falciparum growth in the first generation, 48 h. P. falciparum luciferase growth in erythrocytes, 48 h. Potency, µM (top dose mostly 28.7 µM), without a hit: at the highest dose activity change, negative = inhibition, usual class: inhibitors. 310,000 tested, 5.9% active; further: potency means the concentration at half of the fitted maximal effect; on the % scale 0 is the no-effect control and ±100 the full control effect
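Luminescence readout; reporter = integrated firefly luciferase in P. falciparum. RBC culture at 2% hematocrit, 0.1% parasitemia final, 37 C/5% CO2; decreased signal taken as growth inhibition.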
Pf growth 96h – inhibits malaria parasite growth, 96 h; P. falciparum luciferase reporter growth, 96 h; Potency, µM (titrated, usually from 28.7 µM), inactives show at the top dose activity change, negative = inhibition, actives largely listed as inhibitors; 320,000 tested, 6.9% active; further: potency means the concentration at half of the fitted maximal effect; on the % scale 0 is the no-effect control and ±100 the full control effect
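Parasite growth measured via integrated firefly luciferase reporter in P. falciparum. Infected erythrocytes at 2% hematocrit, 0.05% parasitemia final were treated 96 hours at 37 C under 5% CO2, and luminescence was read.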
HCV inhibitor – blocks hepatitis C virus. Huh7.5.1 HCVcc-Cre infection, luciferase reporter, 44 h. Potency, µM (series often up to 41.8 µM), without a hit: top-dose activity change, negative = inhibition, most hits filed as inhibitors. 340,000 tested, 3.4% active; further: potency means the concentration at half of the fitted maximal effect; on the % scale 0 is the no-effect control and ±100 the full control effect
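Whole-lifecycle infectious HCVcc-Cre system; cells 1,000/well, compound then virus (~0.5 moi) added 4 h after plating, 44 h culture. Luciferase read 15 sec following 15 min substrate incubation, room temp.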
Shiga toxin inh – inhibitors of Shiga toxin in Vero cells; 290,000 tested, 9.2% active; AID 2315; inhibition, % at 38.7 µM; Vero cells, Shiga toxin protein synthesis inhibition reporter; in the data active means inhibition mostly above about 28%, no sharp cut-off; inactive means mostly below about 43%; further: 0% is about no effect
Cycloheximide cs – counter-screen hit for Shiga toxin inhibitors, cycloheximide. cell reporter, cycloheximide protein synthesis inhibition counterscreen. max response, %. 300,000 tested, 12% active. AID 2314; in the data active means max response mostly above about 13%, no sharp cut-off; inactive means mostly below about 14%; further: read at 38.3 µM for the half of the compounds with a filed dose; 0% is about no effect
AMA1-RON2 inh – AMA1-RON2 (P. falciparum) interaction inhibition. AlphaScreen AMA1-biotinylated RON2 peptide binding. Potency, µM (doses to about 58.2 µM), inactives show top-dose activity change, negative = inhibition, usual class: inhibitors. 360,000 tested, 0.2% active. AID 720542;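 further: potency means the concentration at half of the fitted maximal effect; 0% = vehicle wells and -100% = peptide control; nearly all actives have a fitted effect of over 45% in size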
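AMA1 (3D7) with his tag at 25 nM final met compounds first, then biotinylated RON2 peptide at 25 nM; detection used donor plus acceptor beads, 10 µg/mL apiece, read by AlphaScreen after 30 min at room temperature.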
Starred values were filed as active, the others as inactive; ? = inconclusive; / = no result given; [ ] = another dose, or the depositor's remark. Unless noted, the call rests on the fitted dose curve; in most records, active means well fitted curve in the direction sought with a large enough effect; inconclusive means small, poorly fitted or top-dose-only effect, or another doubt; inactive means no such curve, though single readings can be large; an effect the other way counts as inactive or inconclusive.

SMILES | Pf growth 48h | Pf growth 96h | HCV inhibitor | Shiga toxin inh | Cycloheximide cs | AMA1-RON2 inh
O=C(CSc1nccn1Cc1ccco1)Nc1ccccc1 | 40% | 41% | / | 41* | 32* | -1%
CC(=O)c1cccc(NC(=O)N2CCCC2C(=O)NCc2ccc3c(c2)OCO3)c1 (configuration not stated) | ? | 13µM* | -6% | -8 | -2 | -20%
O=C(c1ncn[nH]1)N1CCN(c2nc(-c3ccccc3)cs2)CC1 | 71% | / | -22% | 49 | 15* | 56%
CCN(CC)c1ccc(/C=N/NC(=O)CN2CCCc3ccccc32)cc1 | -23% | -27% | ? | -11 | 1 | ?
CCOc1cccc(-c2c(C(=O)N/N=C/c3cccs3)nnn2-c2nonc2N)c1 | -27% | ? | -18% | -2 | 6 | 41%
O=C(CNc1ccccc1)N/N=C/c1ccc2c(c1)OCCO2 | 39% | 37% | 38% | 48* | 34* | -6%
C/C=C/COC(=O)c1[nH]c2c(c1C)C(=O)CC(c1ccco1)C2 (configuration not stated) | 1.5µM* | -34% | ? | -11 | -5 | 0%
CCN(CC)CCN1C(=O)C(=O)/C(=C(/O)c2c(C)[nH]c(C(=O)OC)c2C)C1c1cccs1 (configuration not stated) | / | 44% | 0% | 24 | 23* | 16%
CN(c1ccc(C(=O)NCCSCc2ccc(Cl)cc2)cc1)S(=O)(=O)c1ccccc1 | 4% | ? | ? | 6 | 3 | -9%
CCOC(=O)c1ccccc1NC(=O)CSc1nc2[nH]ncc2c(=O)[nH]1 | -14% | 0% | ? | / | / | 25%
COc1ccc(CNCc2cccc(Oc3ccccc3)c2)cc1 | 73% | 3.7µM* | ? | 3 | 2 | -2%
CC1(C)OC(=O)C2=C(C[C@@H](CCc3ccccc3)O[C@@H]2c2ccc(Cl)cc2)O1 | / | / | / | / | / | 5%
COc1ccc(-c2csc(NC(=O)CCN3C(=O)C4CC=CCC4C3=O)n2)cc1OC (configuration not stated) | 10µM* | ? | ? | / | / | -10%
CC1CCCN(S(=O)(=O)c2ccc(NC(=O)CN3C(=O)NC(C)(c4ccccc4)C3=O)cc2)C1 (configuration not stated) | ? | -22% | -10% | / | / | 12%
Brc1nnc2n1-c1ccccc1Sc1ccccc1-2 | 12µM* | 8.3µM* | 16% | -9 | 0 | -7%
CC(C)OC(=O)CSc1nc(Cc2cccs2)nc2ccccc12 | ? | -25% | -3% | 7 | 16 | -13%
CC1(C)Cc2ccccc2C(/C(=N\Nc2cccc(Cl)c2)C(N)=O)=N1 | 5.9µM* | 9% | ? | -3 | 9 | ?
COc1ccccc1C1C(C#N)=C(N)Oc2cc(C)n(CCCn3ccnc3)c(=O)c21 (configuration not stated) | -8% | / | 12% | -12 | 6 | -8%
Cc1ccc(Oc2nc3ccccc3n3cccc23)cc1 | -23% | 7% | 7.9µM* | -7 | -1 | 5%
Cc1cccc[n+]1CC(=O)Nc1ccccc1 | -14% | ? | -1% | -11 | 0 | 3%
O=C(NNC(=O)c1ccccc1Br)c1cccs1 | 69% | 6% | 9% | 65* | 26* | 0%
CCC(C(=O)NCc1cccnc1)c1ccccc1 (configuration not stated) | 2% | ? | 6% | -8 | -6 | -11%
CO[C@@]12[C@@H]3N[C@@H]3CN1C1=C(C(=O)C(N)=C(C)C1=O)[C@@H]2COC(N)=O | / | / | ? | / | / | -16%
CCOc1ccc(-c2onc(C(F)(F)F)c2-c2cscn2)c(O)c1 | 4.7µM* | / | 10µM* | -11 | 8 | -2%
Cc1cccc(OC(C)C(=O)Nc2ccc(S(=O)(=O)N3CCCC3)cc2)c1 (configuration not stated) | ? | 10µM* | -27% | -5 | -1 | -4%
SMILES | Pf growth 48h | Pf growth 96h | HCV inhibitor | Shiga toxin inh | Cycloheximide cs | AMA1-RON2 inh
CC1(C(=O)NS(=O)(=O)c2ccc3c(c2)CCO3)CCN1C(=O)C1(c2ccc(Cl)cc2)CCC1 (configuration not stated) | / | / | / | / | / | 10%
O=C(N/N=C1/CCSC1)c1cc(Br)ccc1O | -2% | 24% | 2% | 21 | 5 | 84%
CC1(Cc2ccccc2F)C(=O)Nc2c(Cl)ccc(Cl)c21 (configuration not stated) | / | / | / | / | / | 9%
COC(=O)C1=COC(C)C2CN3CCc4c([nH]c5ccccc45)C3CC12 (configuration not stated) | ? | / | -69% | 3 | -2 | 8%
O=C(CCc1ccc(S(=O)(=O)N2CCOCC2)cc1)N1CCN(Cc2ccc3c(c2)OCO3)CC1 | / | 3.3µM* | ? | -9 | -2 | -3%
Cc1nnc(SCC(=O)NC2CCCC(C)C2C)n1N (configuration not stated) | / | / | -4% | / | / | -13%
Cc1ccc(OCCCOc2cccc3cccnc23)cc1C | ? | -38% | -18% | 24 | 17* | -5%
C=C1C(O)[C@@H]2O[C@]3(CC[C@H](/C=C/C(C)[C@@H]4CC(C)=CC5(O[C@H](C[C@@](C)(O)CO)CCC5O)O4)O3)CC[C@H]2O[C@@H]1C(O)CC(C)[C@H]1OC2(CCCCO2)CCC1C (some centres not stated) | / | / | 1.4µM* | / | / | 39%
CC(C)C[C@H]1CN(CCCC[C@H]2CNC(=O)C(=O)N2CCc2ccc(O)cc2)C(=O)C(=O)N1CCC1CCCCC1 | / | / | / | / | / | 0%
CCCNC(=O)C1(C)CCN(Cc2ccc3ccccc3c2Br)C1 (configuration not stated) | / | / | / | / | / | 1%
CC(Cc1ccccc1)C(=O)NCc1nc2ccccc2s1 (configuration not stated) | 57% | 10% | 16% | 30* | 19* | 32%
Cc1ccccc1OCC(=O)Nc1cccc2nsnc12 | 137% | ? | ? | 2 | -2 | 8%
O=C(Nc1ccc2c(c1)CCC2)c1cc(=O)[nH]c2ccccc12 | 55% | 73% | ? | -5 | -1 | 14%
O=C(CN1CCCc2ccccc21)N/N=C/c1ccccc1 | -4% | -9% | -4% | 22 | 21* | 14%
CC1CCC2(CC1)NC(=O)N(CC(=O)N1CCN(C(=O)c3ccco3)CC1)C2=O (configuration not stated) | 38% | 1% | 2% | / | / | 0%
C/C=C(\C)C(=O)NCCN1C2=NC[C@H](Cc3ccccc3)N2C[C@H]1Cc1ccc(O)cc1 | -21% | 3.7µM* | 4% | 6 | 1 | -6%
COc1ccc(S(=O)(=O)n2nc(OC(C)=O)cc2N(C(C)=O)C(C)=O)cc1 | 58% | 101% | 5% | -13 | -3 | -3%
O=C(Nc1ncccc1O)c1ccc(S(=O)(=O)Nc2ccccc2)cc1 | 0.83µM* | ? | 25% | / | / | 89%
CC(C)CNc1nc(N)c([N+](=O)[O-])c(NCC2CCCO2)n1 (configuration not stated) | ? | 12µM* | 12% | -3 | -4 | 7%
